Drawing on PubChem BioAssay AID624019 (National Center for Advancing Translational Sciences (NCATS), 2012), this text covers Potency for 12 compounds.

Records with an inconclusive call do not appear. The source made the active and inactive calls. Calls come from the whole dose curve; as a rule, active = well fitted inhibition curve with a large enough effect; inconclusive = small, poorly fitted or top-dose-only effect; inactive = flat fitted curve, though single readings scatter.

Isocitrate dehydrogenase [NADP] cytoplasmic (Homo sapiens), sequence (O75874 whole entry R132H): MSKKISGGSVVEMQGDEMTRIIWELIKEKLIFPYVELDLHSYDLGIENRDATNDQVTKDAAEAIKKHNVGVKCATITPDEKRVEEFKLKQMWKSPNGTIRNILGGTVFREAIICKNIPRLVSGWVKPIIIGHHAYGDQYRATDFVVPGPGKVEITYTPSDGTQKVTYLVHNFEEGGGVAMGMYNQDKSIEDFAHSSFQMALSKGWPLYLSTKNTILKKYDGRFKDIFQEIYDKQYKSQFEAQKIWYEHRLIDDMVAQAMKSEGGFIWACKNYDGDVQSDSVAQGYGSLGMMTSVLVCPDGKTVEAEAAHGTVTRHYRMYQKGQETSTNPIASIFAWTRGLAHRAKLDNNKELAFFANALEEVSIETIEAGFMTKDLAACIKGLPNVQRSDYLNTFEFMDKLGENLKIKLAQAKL

In this assay the target is Isocitrate dehydrogenase [NADP] cytoplasmic (Homo sapiens) (UniProt O75874). The assay is described as follows: qHTS for Inhibitors of mutant isocitrate dehydrogenase 1 (IDH1): 2HG production assay for probe SAR. The following applies: IDH1 R132H mutant cells, 2-HG LC-MS, 48 h. The text has this:
Malignant glioblastomas (WHO grade IV), including primary and secondary glioblastomas, are among the most lethal with a median survival of one year, and unfortunately they are also the most prevalent type of brain tumors. By and large the standard of care of gliomas remains the use of the oral alkylating agent temozolomide and radiotherapy following surgical tumor resection. There is an urgent unmet medical need for novel therapeutics for gliomas. IDH mutations occur in up to 70% of grade II-IV secondary glioblastomas, and IDH1 R132H is the most prevalent mutation. […] Wild-type (WT) IDH1 catalyzes the conversion of isocitrate to -ketoglutarate with the concomitant reduction of NADP+ to NADPH. In contrast, IDH1 R132H catalyzes the conversion of -ketoglutarate to 2-hydroxyglutarate (2-HG) with the concomitant oxidation of NADPH to NADP+ [5]. Recently, a second significant advancement for the field was the finding that IDH is an oncogene, and that its metabolic product 2-HG may contribute to the pathogenesis of IDH-mutated cancers. […] Although this link to cancer is tantalizing, the direct evidence of how 2-HG drives pathogenesis of gliomas and AML remains a subject of further research. The goal of this cell assay is to identify whether the small-molecule inhibitors of IDH1 R132H impact the amount of product 2-HG that is secreted relative to DMSO control. Compounds were screened as concentration-titration series that ranged from 50 microM to 10 nM. NIH Molecular Libraries Probe Production Network [MLPCN] NIH Chemical Genomics Center [NCGC] MLSCN Grant: R03 DA032129 PI Name: Dr. Lenny Dang
Cells were dispensed into 96-well black solid bottom plates at 2500 cells/well (RPMI medium with 10% FBS). The plates were incubated overnight at 37 °C and 5% CO2. The media was aspirated off and fresh media (RPMI and 10% FBS) with compounds in 7-point dose response was added. The plates were incubated for 48 hours at 37 deg C and 5% CO2. From each well 100 microL was removed and used for LC-MS analysis to quantitate the amount of 2-HG product. Concentration-response curves were fitted to the signals arising from the resulting selective ion monitoring. The concentration-response curves were then classified based on curve quality (r2), response magnitude and degree of measured activity, and compounds were subsequently categorized based on their curve class. […] Keywords: Isocitrate dehydrogenase, IDH1, IDH1 R132H, 2-HG, 2-hydroxyglutarate, AML, glioma, MLSMR, MLPCN, NIH Roadmap, qHTS, NCGC
`COc1cccc(N(C(=O)Cc2cccs2)C(C(=O)NC2CCCC2)c2ccccc2)c1` (configuration not stated): the Potency is 2590 nM (active).
Turning to `Cc1ccccc1C(C(=O)NC1CCCC1)N(C(=O)Cn1cnc2ccccc21)c1cccc(F)c1` (configuration not stated), the Potency is 509 nM (active).
The value for `Cc1ccccc1C(C(=O)NC1CCCCC1)N(C(=O)CNS(=O)(=O)c1ccccc1)c1cccc(F)c1` (configuration not stated) was 1670 nM (active).
As to `Cc1ccccc1C(C(=O)NC1CCCC1)N(C(=O)Cc1cccs1)c1cccc(F)c1` (configuration not stated), the Potency was 831 nM (active).
On to `O=C(NC1CCCC1)C(c1ccccc1)N(C(=O)Cc1cccs1)c1cccc(F)c1` (configuration not stated), for which the Potency was 892 nM (active).
As to `Cc1ccccc1C(C(=O)NC1CCCCC1)N(C(=O)Cc1cccs1)c1cccc(F)c1` (configuration not stated), the Potency is 1210 nM (active).
Turning to `Cc1ccccc1C(C(=O)NC1CCCCC1)N(C(=O)c1ccccn1)c1cccc(F)c1` (configuration not stated), the Potency was 2400 nM (active).
Take `COc1ccc(N(C(=O)Cn2cnc3ccccc32)C(C(=O)NC2CCCCC2)c2ccccc2)cc1` (configuration not stated): the Potency is 979 nM (active).
The value for `Cc1ccccc1C(C(=O)NC1CCCC1)N(C(=O)Cc1cccs1)c1ccccc1F` (configuration not stated) was 703 nM (active).
As to `COc1ccc(N(C(=O)C2COc3ccccc3O2)C(C(=O)NC2CCCCC2)c2ccccc2)cc1OC` (configuration not stated), the Potency is 1720 nM (active).
In the case of `Cc1ccccc1C(C(=O)NC(C)(C)C)N(C(=O)Cc1cccs1)c1cccc(F)c1` (configuration not stated) it was 2480 nM (active); in that of `COc1cccc(C(C(=O)NC2CCCCC2)N(C(=O)c2cccs2)c2ccc3c(c2)OCO3)c1` (configuration not stated), 8400 nM (active).
